From PubChem BioAssay
Sampled rows, rich in hits. Any-hit rate of the full collection: about 7.3%.
FLuc counter = qHTS profiling assay for firefly luciferase inhibitor/activator using purifed enzyme and Km concentrations of substrates (counterscreen for miR-21 project). 6.9% of 360,000 active. AID 588342, 2011. purified FLuc, Km substrates, luminescence inhibition. Potency, µM (doses to about 57.5 µM), most hits filed as inhibitors. Luciferin 4-monooxygenase (Photinus pyralis), P08659; note: nearly all actives have a fitted effect of over 55% in size
Target sequence (P08659 whole entry, looked up): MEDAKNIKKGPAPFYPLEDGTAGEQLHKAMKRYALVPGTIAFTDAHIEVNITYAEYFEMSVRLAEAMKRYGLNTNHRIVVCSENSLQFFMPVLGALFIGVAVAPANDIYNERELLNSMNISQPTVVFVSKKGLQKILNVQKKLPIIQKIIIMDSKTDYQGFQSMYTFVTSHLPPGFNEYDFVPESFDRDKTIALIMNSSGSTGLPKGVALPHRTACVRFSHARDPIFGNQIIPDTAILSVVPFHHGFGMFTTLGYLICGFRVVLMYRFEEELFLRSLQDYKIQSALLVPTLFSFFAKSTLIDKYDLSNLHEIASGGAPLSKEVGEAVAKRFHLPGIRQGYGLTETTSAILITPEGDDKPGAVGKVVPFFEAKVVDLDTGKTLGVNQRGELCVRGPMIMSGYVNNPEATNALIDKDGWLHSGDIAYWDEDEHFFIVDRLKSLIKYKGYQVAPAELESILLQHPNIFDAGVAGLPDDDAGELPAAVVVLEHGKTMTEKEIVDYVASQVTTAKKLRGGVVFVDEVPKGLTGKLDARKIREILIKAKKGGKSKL
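Purified P. pyralis luciferase (10nM final) with 10uM D-luciferin and 10uM ATP (Km levels) in 50mM Tris acetate pH 7.5, 10mM Mg acetate, 0.01% Tween-20, 0.05% BSA; qHTS 6-point titration, ~60 µM downward; luminescence read.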
SMN2 splice enh = qHTS Assay for Enhancers of SMN2 Splice Variant Expression | 2.8% of 210,000 active | AID 1458, 2008 | HEK293 SMN2-luciferase splicing reporter, luminescence, 30-36 h | Potency, µM (top dose mostly 46.1 µM), usual class: activators; note: nearly all actives have a fitted effect of over 55% in size
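qHTS luciferase splicing reporter: luminescence rises when SMN2 exon 7 is included in transfected HEK293 cells. Compound exposure lasted 30-36 h at 37C, with 4.5 mM final sodium butyrate as control, followed by a ONE-Glo read.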
p53 reactivator = qHTS assay for re-activators of p53 using a Luc reporter | 0.063% of 320,000 active | AID 504706, 2011 | Potency, µM (doses to about 92.2 µM), usual class: activators | H1299 p53-A138V BP100-luciferase reporter, luminescence, 24 h; note: nearly all actives have a fitted effect of over 45% in size
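p53-null H1299 cells stably carrying temperature-sensitive p53-A138V and a BP100-luciferase reporter were pinned with compounds (4-point, 1:5 series) and held 24 hrs at 37 deg C. Luminescence was read 10 min after detection reagent.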
Rab9 prom act = qHTS Assay for Rab9 Promoter Activators. Huh7 Rab9 promoter-luciferase reporter, luminescence, 24 h. Potency, µM (top dose mostly 9.22 µM), actives largely listed as activators. 2.8% of 320,000 active. AID 485297, 2010; note: nearly all actives have a fitted effect of over 60% in size
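Stable Rab9-luc Huh7, 1500 cells/well, 2 h settle; cmpd in DMSO, 24 h, 37 °C/5% CO2; luciferase reagent 10 min RT; luminescence.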
ELG1 genotox = qHTS screen for small molecules that induce genotoxicity in human embryonic kidney (HEK293T) cells expressing luciferase-tagged ELG1; HEK293T ELG1-luciferase reporter, luminescence, 16 h; Potency, µM (doses to about 46 µM), actives largely listed as activators; AID 504466, 2011; 1.3% of 330,000 active; note: nearly all actives have a fitted effect of over 60% in size
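Screening used a luciferase reporter fused to human ELG1 in HEK293T cells. Luminescence was read on a CCD plate imager after 16 hr exposure and 30 min ONE-Glo incubation.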
NPC1 promoter act = qHTS Assay for NPC1 Promoter Activators; Huh7 NPC1 promoter luciferase reporter, 24 h; Potency, µM (doses to about 9.22 µM), actives largely listed as activators; 2.4% of 320,000 active; note: nearly all actives have a fitted effect of over 60% in size
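Readout is luciferase luminescence, reflecting NPC1 promoter activation in stably transfected Huh7 cells after 24 h compound exposure at 37 °C in reduced-serum medium with 10% FBS.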
Large screens that a line does not name were inactive. Calls come from the whole dose curve; as a rule, active = well fitted curve in the direction sought with a large enough effect; inconclusive = small, poorly fitted or top-dose-only effect, or another doubt; inactive = no such curve, though single readings can be large; an effect the other way counts as inactive or inconclusive.

COc1ccccc1C(=O)N/N=C/c1cnc2ccccc2n1	FLuc counter inconclusive, SMN2 splice enh 16µM, p53 reactivator inconclusive, Rab9 prom act inconclusive, ELG1 genotox inconclusive, NPC1 promoter act inconclusive
CCN(C(=O)c1cccs1)c1nnc(-c2ccncc2)s1	FLuc counter 13µM, Rab9 prom act inconclusive, ELG1 genotox inconclusive
CCOc1ccc2oc(=O)cc(CN3CCN(c4ccc(OC)cc4)CC3)c2c1	none (no result: p53 reactivator, Rab9 prom act, ELG1 genotox, NPC1 promoter act)
CCN1C(=C2C(=O)c3ccccc3C2=O)C=Cc2ccccc21	FLuc counter inconclusive, ELG1 genotox inconclusive
O=C(NCCc1ccc(F)cc1)NC12CC3CC(CC(C3)C1)C2	FLuc counter 10.7µM, p53 reactivator inconclusive, Rab9 prom act 3.55µM, ELG1 genotox inconclusive, NPC1 promoter act 2.51µM (no result: SMN2 splice enh)
CCOC(=O)c1nn(-c2ccc([N+](=O)[O-])cc2)cc1O	FLuc counter inconclusive (no result: SMN2 splice enh)
CCOC(=O)/C(C#N)=C/c1ccc(-c2ccsc2C(=O)OC)o1	Rab9 prom act 2.5µM, NPC1 promoter act inconclusive
Cc1oc(/N=C/c2ccc(Cl)cc2Cl)c(C#N)c1C	none
Cc1nc(NC(=O)c2ccco2)sc1-c1csc(Nc2ccc(Cl)cc2)n1	FLuc counter 10.7µM
Cc1c(NC(=O)C(C)Oc2cccc(F)c2)c(=O)n(-c2ccccc2)n1C (configuration not stated)	none (no result: FLuc counter, SMN2 splice enh, Rab9 prom act, NPC1 promoter act)
CCOC(=O)C(C(=O)Nc1nc2ccccc2s1)C1CCCCC1 (configuration not stated)	none
CCCCc1nc2c(c3c1C[C@H](C)OC3)CN(S(=O)(=O)CCCC)CC2	none (no result: FLuc counter, p53 reactivator, Rab9 prom act, ELG1 genotox, NPC1 promoter act)
N#C/C(=C(/O)c1cc2ccccc2o1)c1nc2ccccc2s1	FLuc counter 6.75µM, Rab9 prom act inconclusive, NPC1 promoter act 3.16µM (no result: SMN2 splice enh)
O=C(O)[C@@H]1[C@@H]2C[C@H]3c4[nH]c5ccccc5c4CCN3C[C@@H]2CC[C@@H]1O	none (no result: FLuc counter, p53 reactivator, Rab9 prom act, ELG1 genotox, NPC1 promoter act)
CC(=O)c1c(C)[nH]c(C(=O)COC(=O)C2CC2)c1C	none
CN1[C@H](Cc2ccccc2)C=C[C@]1(C)C(=O)NCC1CC1	none (no result: FLuc counter, p53 reactivator, Rab9 prom act, ELG1 genotox, NPC1 promoter act)
Cc1ccc(C(=O)Nc2ccc(N3CCN(C)CC3)cc2)cc1C	FLuc counter 3.38µM, p53 reactivator inconclusive, Rab9 prom act 0.708µM, ELG1 genotox 1.83µM, NPC1 promoter act 0.794µM (no result: SMN2 splice enh)
S=C(NC1CCCCC1)c1ccc2c(c1)OCO2	FLuc counter 8.49µM
Cc1csc2nc(COC(=O)CNC(=O)c3ccccc3Cl)cc(=O)n12	none (no result: SMN2 splice enh, p53 reactivator, Rab9 prom act, ELG1 genotox, NPC1 promoter act)
Cc1ccc(Nc2nnc(SC(C)C(=O)NCC3CCCO3)s2)cc1C (configuration not stated)	FLuc counter 15.1µM (no result: SMN2 splice enh)
O=C(CSc1nc2ccccc2s1)N1CCCCC1	FLuc counter 24µM, SMN2 splice enh 20µM, p53 reactivator inconclusive, Rab9 prom act 3.5µM, ELG1 genotox inconclusive, NPC1 promoter act 2.8µM
Cc1ccc(NC(=O)c2ccc(OCc3c(C)noc3C)cc2)nc1	none (no result: SMN2 splice enh)
CC(C)c1ccc(Nc2ncnc3c2nc2n3CCCC2)cc1	FLuc counter 5.36µM (no result: SMN2 splice enh, p53 reactivator, Rab9 prom act, ELG1 genotox, NPC1 promoter act)
Cc1cnc(NC(=O)c2cccs2)s1	FLuc counter 11µM, Rab9 prom act 1.4µM, ELG1 genotox inconclusive, NPC1 promoter act inconclusive (no result: SMN2 splice enh)
C/C(=N\Nc1ccc(F)cc1F)c1ccc(N2CCOCC2)cc1	FLuc counter 15µM, SMN2 splice enh inconclusive, Rab9 prom act inconclusive, ELG1 genotox inconclusive, NPC1 promoter act inconclusive
CC(C)NC(=O)N1CC[C@@]2(CCCN(S(=O)(=O)c3ccccc3)C2)C1	none (no result: FLuc counter, p53 reactivator, Rab9 prom act, ELG1 genotox, NPC1 promoter act)
Cc1cc(C)n(-c2nnc3c4ccccc4n(C)c3n2)n1	FLuc counter 4.78µM, Rab9 prom act 2.51µM, ELG1 genotox inconclusive, NPC1 promoter act 1.41µM (no result: SMN2 splice enh)
CC(=O)Nc1ccc(S(=O)(=O)N2CCC(n3c(C(F)(F)F)nc4cccnc43)CC2)cc1	none (no result: SMN2 splice enh, p53 reactivator, Rab9 prom act, ELG1 genotox, NPC1 promoter act)
CC1=CC(=C(C#N)c2nc3ccccc3s2)C=C(C)N1Cc1ccco1	FLuc counter 4.78µM
CCOC(=O)CSc1nc2ccc(NC(=O)c3ccccc3F)cc2s1	FLuc counter 15µM (no result: SMN2 splice enh, p53 reactivator, Rab9 prom act, ELG1 genotox, NPC1 promoter act)
COc1ccc(NC(=O)c2cc3ccc(O)cc3o/c2=N\O)cc1	FLuc counter 0.269µM, ELG1 genotox inconclusive, NPC1 promoter act inconclusive (no result: SMN2 splice enh)
